Screening results: PubChem BioAssay, National Center for Advancing Translational Sciences (NCATS)
The entries come from a sample that favours hits as a whole.
AmpC inh no detg: qHTS Inhibitors of AmpC Beta-Lactamase (assay without detergent) | P00811 | AmpC nitrocefin hydrolysis, absorbance 480 nm, 0.0001% Triton | Potency, µM (doses to about 57.1 µM), hits mostly inhibitors | 0.52% of 330,000 active | AID 485341, 2010; also: nearly all actives have a fitted effect of over 20% in size
Target sequence (P00811 whole entry, looked up): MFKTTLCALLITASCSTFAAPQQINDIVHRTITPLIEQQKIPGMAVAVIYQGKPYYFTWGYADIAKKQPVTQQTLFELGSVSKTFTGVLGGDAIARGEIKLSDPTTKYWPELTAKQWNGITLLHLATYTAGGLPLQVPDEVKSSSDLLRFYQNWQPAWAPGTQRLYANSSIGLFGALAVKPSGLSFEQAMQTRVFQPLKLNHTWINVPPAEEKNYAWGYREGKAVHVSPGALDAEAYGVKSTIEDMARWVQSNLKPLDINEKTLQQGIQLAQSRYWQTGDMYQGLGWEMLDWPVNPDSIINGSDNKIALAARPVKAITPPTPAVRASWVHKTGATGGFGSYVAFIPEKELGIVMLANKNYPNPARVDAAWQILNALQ
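20 mM phosphate pH 7.0 + 0.01% (detergent screen) or 0.0001% Triton X-100; 5.3 nM AmpC reagent; cpd preinc 15 min RT; nitrocefin (800 uM stock) to start; A480 q20 s × 4 min; Activity was normalised to no-enzyme and no-compound control wells.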
CHX counter: Cycloheximide Counterscreen for Small Molecule Inhibitors of Shiga Toxin. cell reporter, cycloheximide protein synthesis inhibition counterscreen. max response, %. 12% of 300,000 active; in the data active = max response mostly above about 13%, no sharp cut-off; inactive = mostly below about 14%; also: read at 38.3 µM for the half of the compounds with a filed dose
Shiga inhibitor: A qHTS for Small Molecule Inhibitors of Shiga Toxin. Vero cells, Shiga toxin protein synthesis inhibition reporter. inhibition, % at 38.7 µM. 9.2% of 290,000 active. AID 2315, 2010; in the data active = inhibition mostly above about 28%, no sharp cut-off; inactive = mostly below about 43%
NS1 function inh: qHTS Assay for Inhibitors of Influenza NS1 Protein Function; AID 2326, 2010; Potency, µM (doses to about 46.1 µM); 0.4% of 270,000 active; calls by dose curve; also: actives are rising curves; nearly all actives have a fitted effect of over 50% in size
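A cell-based growth assay was used: compounds that relieve NS1-induced slow growth of budding yeast raise OD600. Assay medium was yeast nitrogen base with ammonium sulphate and -URA supplement, pH 6.0, with 2% galactose.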
AmpC detergent: qHTS Inhibitors of AmpC Beta-Lactamase (assay with detergent). AmpC hydrolysis of nitrocefin, absorbance 480 nm, 0.01% Triton. AID 485294, 2010. 0.041% of 370,000 active. Potency, µM (highest dose often 114 µM), hits mostly inhibitors; also: nearly all actives have a fitted effect of over 25% in size
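20 mM phosphate pH 7.0 + 0.01% (detergent screen) or 0.0001% Triton X-100; 5.3 nM AmpC reagent; cpd preinc 15 min RT; nitrocefin (800 uM stock) to start; A480 q20 s × 4 min; Activity was normalised to no-enzyme and no-compound control wells.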
A number is an active result; 0 = inactive; ? = inconclusive; - = no result given. Unless noted, calls follow the shape of the dose curve; as a rule, active = well fitted curve in the direction sought with a large enough effect; inconclusive = small, poorly fitted or top-dose-only effect, or another doubt; inactive = no such curve, though single readings can be large; an effect the other way counts as inactive or inconclusive.

SMILES	AmpC inh no detg	CHX counter	Shiga inhibitor	NS1 function inh	AmpC detergent
CC(O)c1cccc2cc(C(O)CNC(C)(C)C)oc12 (stereo not drawn)	-	0	0	-	-
COc1ccccc1CCNC(=O)C(=O)NCC1OCCN1S(=O)(=O)c1ccc2c(c1)OCCO2 (stereo not drawn)	0	0	0	0	0
O=C(Nc1cccc(NC(=O)c2ccc(Br)o2)n1)c1ccc(Br)o1	0	0	0	0	?
Fc1ccc(Nc2ncnc3sc4c(c23)CCC4)cc1	0.316µM	0	0	0	0
Cc1ccc2nc(C)cc(Nc3ccc4c(c3)OCCO4)c2c1	0	60.2	37.5	0	0
C[C@@H](O)C(N)C(=O)O (stereo partly drawn)	-	0	0	-	-
CSc1ncccc1C(=O)Nc1ccc2nc(C)sc2c1	0	19	50	0	0
Cc1nc2ccccc2n1CCCOc1ccccc1	0	21	47	0	0
NC(=O)Cn1c(=O)n(CCCCCC(=O)NCc2ccc3c(c2)OCO3)c(=O)c2sccc21	-	-	-	-	0
CCC(CC)C(=O)Nc1ccc(OCc2cc(=O)n3ccc(C)cc3n2)cc1	-	-	-	-	0
O=C(c1ccccn1)N1CCN(c2cccc(C(F)(F)F)c2)CC1	0	0	0	-	0
COC(=O)CCC(=O)c1oc2ccccc2c1N	0	42	89	0	0
COc1ccc(C(=O)CNc2cccc(F)c2)cc1	0	50	87	0	0
O=c1c2c3c(sc2ncn1/N=C/c1ccncc1)CCCC3	0	0	0	-	0
C/C(=N\NC(=O)CSCc1ccccc1Cl)c1cccc(NC(=O)c2ccccc2)c1	22µM	0	0	0	0
Cc1cc(NC(=O)Cc2ccsc2)ccc1Br	0	33	69	0	?
c1nc(N2CCCC2)c2[nH]cnc2n1	0	0	0	0	?
CCCc1nc(SCc2cc(=O)c3ccc(C)c(C)c3[nH]2)n[nH]1	-	-	-	-	0
CC(C)c1ccc(Nc2nc(CC(=O)O)cs2)cc1	0	48.6	108.2	-	0
CC1=NN(c2ccccc2)C(=O)/C1=C/c1c(O)n(-c2ccc(F)cc2)[nH]c1=O	0	24	0	0	0
O=C(O)c1cc(N/N=C/C=C/c2ccccc2[N+](=O)[O-])ccc1Cl	0	41.8	68.0	0	0
COc1ccc2c(c1)CCC1C2=NN(/C(C)=C/C(C)=O)C1c1cccc(F)c1 (stereo not drawn)	0	32	47	0	0
C=CCn1c(Sc2ncc([N+](=O)[O-])s2)n[nH]c1=O	0	21	0	0	0
CCNC(=O)c1ccc2c(c1)sc1nc(-c3cccc(OC)c3)cn12	-	-	-	-	0
c1ccc(OCCn2c(-c3ccco3)nc3ccccc32)cc1	0	20	70	0	0
SMILES	AmpC inh no detg	CHX counter	Shiga inhibitor	NS1 function inh	AmpC detergent
CCCCN(Cc1ccccc1)c1ncnc2nc[nH]c12	0	36	31	0	0
Cc1cc(=O)[nH]c(N/N=C/c2cc(C)n(-c3ccccc3)c2C)n1	0	33.9	95.0	0	0
CC(=O)OCCc1[nH]c2ccccc2c1C	0	0	0	0	0
CC(C)C(=O)CP(=O)(O)O	-	-	-	0	-
C=CCS(=O)(=O)c1nc2ccccc2s1	0	44	0	0	0
O=C(Nc1ccc(-n2nncc2-c2ccco2)cc1)c1cc2ccccc2oc1=O	0	0	0	5µM	0
Cc1ccc(NC(=O)c2cc(S(=O)(=O)N3CCC4(CC3)OCCO4)ccc2F)cc1Cl	-	-	-	-	0
COCCSc1nc2c([nH]c3ccccc32)c(=O)n1-c1ccc(OC)c(OC)c1	-	-	-	-	0
Cc1c(C(=O)Nc2ccc(Br)cc2F)oc2ccc(S(=O)(=O)N3CCCCC3)cc12	-	-	-	-	0
CCCCNC(=O)c1cc2cc(CC)ccc2[nH]1	0	14	0	0	0
CCOc1ccccc1NC(=O)C(CC)Sc1nc2ccsc2c(=O)n1CCC(=O)O (stereo not drawn)	0	0	0	0	0
COC(CNc1ncnc2c1cnn2C)OC	0	0	0	-	0
c1ccc(COc2ccc(OCCCCN3CCCC3)cc2)cc1	0	19	82	0	0
CC1CCC/C(=C\Nc2ccc(C(=O)O)cc2)C1=O (stereo not drawn)	0	37	55	-	0
O=C(O)CCc1c2ccc(=O)c(O)c-2oc2c(O)c(O)ccc12	-	-	-	0	-
COc1ccc(-c2nc3c(c(SC)n2)Cc2c(CO)cnc(C)c2O3)cc1	-	-	-	-	0
Cc1ccc2nc(N3C(=O)C(O)=C(C(=O)c4ccc(C)o4)C3c3cccc(O)c3)sc2c1 (stereo not drawn)	0	31	63	-	0
Cc1cccc(OCCSc2nncn2C)c1	0	33	0	-	0
CCC(=O)c1ccc(OCc2ccccc2)c(OC)c1	0	43	88	0	0
Cc1cc(C)nc(SCC(=O)c2ccc(C)c(C)c2)n1	0	10.7	0	0	0
CCOC(=O)CNC(=O)Cn1cnc2c(oc3ccccc32)c1=O	0	34	0	0	0
Cc1ccc(C)c(OCc2nnc(N)s2)c1	0	0	0	0	0
Clc1ncccc1-c1nnn(-c2ccccc2Br)n1	0	34.0	72.9	0	0
CCN(c1ccccc1)c1ncnc2c1cnn2-c1ccccc1	0	26	65	0	?
Fc1ccccc1-c1nnc2ccc3ccccc3n12	0	0	-	0	0
SMILES	AmpC inh no detg	CHX counter	Shiga inhibitor	NS1 function inh	AmpC detergent
O=C(NCc1ccccc1)N1CCOCC1	0	0	0	0	0
CCn1nnc(NC(=O)c2cc3ccccc3o2)n1	0	30	81	0	0
CCC(C)[C@H](N)c1cn([C@@H](Cc2cc3ccccc3[nH]2)C(=O)N2CCNCC2)nn1 (stereo partly drawn)	0	0	0	0	0
CSc1ccccc1NC(=O)Nc1ccccc1Cl	0	23.7	0	0	0
CCn1c2ccccc2c2cc(NC(=O)CSc3nnc(-c4ccc(OC)c(OC)c4)n3N)ccc21	0	0	0	0	0
CCc1nc2ccccc2n1CCCCOc1cccc(C)c1	-	-	-	-	0
N#C/C(=N\Nc1ccc(Cl)cc1)C(=O)c1ccsc1	0	30.7	52.8	0	0
